An excerpt weighted towards active compounds, which were near 11% of everything screened.
HTT ATP protect: Huntington cell model cytoprotection by ATP luminescence; PC12 HTT-Q103 induced, cytoprotection, ATP luminescence, 40 h; Potency, µM (doses to about 56.4 µM), for inactives: cytoprotection (ATP increase), usual class: activators; 0.14% of 230,000 active; active means well fitted curve in the direction sought with a large enough effect; inconclusive means small, poorly fitted or top-dose-only effect, or another doubt; inactive means no such curve, though single readings can be large; an effect the other way counts as inactive or inconclusive; further: potency means the concentration at half of the fitted maximal effect; % of control where 0% means no effect; nearly all actives have a fitted effect of over 45% in size
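Quantitative HTS on tebufenozide-induced (100 nM) PC12 cells expressing HTTQ103 exon 1–GFP; compounds tested as a concentration series; survival measured via cellular ATP.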
HTT aggregate: reduces HttQ103-GFP aggregates in PC12 cells; PC12 HttQ103-GFP aggregates, Acumen cytometry, 40 h; Potency, µM (titrated, usually from 46.1 µM), for the others: at the top dose activity change, negative = inhibition, hits mostly inhibitors; 1.1% of 220,000 active; AID 1688; active means well fitted curve in the direction sought with a large enough effect; inconclusive means small, poorly fitted or top-dose-only effect, or another doubt; inactive means no such curve, though single readings can be large; an effect the other way counts as inactive or inconclusive; further: potency means the concentration at half of the fitted maximal effect; on the % scale 0 is the no-effect control and ±100 the full control effect; nearly all actives have a fitted effect of over 60% in size
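Inducible Q103 Huntingtin exon 1–GFP PC12 line, 1500 cells/well in phenol red free DMEM with 5% equine and 5% calf serum. Tebufenozide 100 nM induced expression; compounds titrated; aggregates quantified by cytometry.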
GoLoco inh red: RGS12 GoLoco-Gai1 interaction inhibition. Gai1:RGS12 GoLoco peptide FP, rhodamine, 10 min. P63096. 0.44% of 230,000 active. Potency, µM (doses to about 61.6 µM), for inactives: at the highest dose activity, negative = inhibition, most hits filed as inhibitors; active means well fitted inhibition curve with a large enough effect, not every such curve was filed as active; inactive means no such curve, though single readings can be large or run the other way; further: potency means the concentration at half of the fitted maximal effect; on the % scale 0 is the no-effect control and ±100 the full control effect; nearly all actives have a fitted effect of over 30% in size
PNC assembly inh: inhibitors of perinucleolar compartment assembly | PC3M PTB-GFP, PNC prevalence imaging, 16 h; active compounds read low | activity change (PNC), negative = inhibition, % at 10 µM | 3.1% of 140,000 active;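 active means readout at or below -70, meaning at least 70% loss of cells showing the perinucleolar compartment, a nuclear body marking cancer cells; inconclusive means readout between -30 and a set limit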;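 further: plate controls were DMSO wells for no effect and camptothecin positive control wells for full effect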
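Compounds are pinned in duplicate onto adhered PC3M cells stably expressing GFP-tagged PTB and incubated 16 h at 37 C. Cells are then fixed, nuclei stained with Hoechst, and PNC-positive cells counted.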
ALDH1A1 inh: ALDH1A1 (human) enzyme inhibition. P00352. Potency, µM (series often up to 75.3 µM), without a hit: at the top dose activity, negative = inhibition, usual class: inhibitors. 7.3% of 220,000 active. AID 1030. Purified ALDH1A1, NADH fluorescence, propionaldehyde substrate;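 further: potency means the concentration at half of the fitted maximal effect; plate controls were no enzyme wells and a reference inhibitor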
Target sequence (P00352 whole entry, looked up): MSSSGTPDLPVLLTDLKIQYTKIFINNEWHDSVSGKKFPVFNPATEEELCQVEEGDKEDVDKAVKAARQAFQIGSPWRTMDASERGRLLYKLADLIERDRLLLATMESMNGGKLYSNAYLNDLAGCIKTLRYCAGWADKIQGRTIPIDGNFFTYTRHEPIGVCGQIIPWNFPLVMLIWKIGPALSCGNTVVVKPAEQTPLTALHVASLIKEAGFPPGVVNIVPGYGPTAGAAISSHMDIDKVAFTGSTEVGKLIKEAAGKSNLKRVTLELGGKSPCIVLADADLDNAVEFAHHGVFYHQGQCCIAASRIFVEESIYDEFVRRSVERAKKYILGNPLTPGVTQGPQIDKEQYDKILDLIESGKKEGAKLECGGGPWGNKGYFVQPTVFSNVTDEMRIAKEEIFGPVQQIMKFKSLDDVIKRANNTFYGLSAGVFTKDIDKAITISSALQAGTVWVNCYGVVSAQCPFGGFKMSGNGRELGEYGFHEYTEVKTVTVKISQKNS
HPGD inh: blocks human HPGD enzyme activity | P15428 | Potency, µM, inactives show at the top dose activity change, negative = inhibition, usual class: inhibitors | 4.3% of 150,000 active | purified HPGD, NADH fluorescence kinetic, PGE2 substrate | AID 894; further: potency means the concentration at half of the fitted maximal effect; on the % scale 0 is the no-effect control and ±100 the full control effect
Target sequence (P15428 whole entry, looked up): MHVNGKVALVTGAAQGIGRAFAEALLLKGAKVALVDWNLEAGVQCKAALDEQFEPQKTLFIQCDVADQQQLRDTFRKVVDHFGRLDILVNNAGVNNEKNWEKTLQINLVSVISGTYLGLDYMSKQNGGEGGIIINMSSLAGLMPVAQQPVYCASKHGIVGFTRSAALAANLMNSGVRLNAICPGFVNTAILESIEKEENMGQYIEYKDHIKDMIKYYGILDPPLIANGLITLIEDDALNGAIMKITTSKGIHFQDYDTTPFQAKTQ
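20 nM HPGD preincubated 15 min at room temperature with compound in 50 mM Tris-HCl pH 8, 0.01% Tween 20. Started with 1 mM NAD+ and 30 uM prostaglandin E2; NADH fluorescence (360/450 nm) read 5 times over 30-s intervals, last minus first.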
* marks the source's active call; other numbers are inactive results; ? = inconclusive; · = not tested or not shown; [ ] = another dose, or the depositor's remark. Unless noted, the call rests on the fitted dose curve; in most records, active means well fitted inhibition curve with a large enough effect (not every such curve was filed as active); inconclusive means small, poorly fitted or top-dose-only effect, or another doubt; inactive means no such curve, though single readings can be large or run the other way.

SMILES	HTT ATP protect	HTT aggregate	GoLoco inh red	PNC assembly inh	ALDH1A1 inh	HPGD inh
COc1cc(/C=C/C(=O)N2CCC=CC2=O)cc(OC)c1OC	·	·	6%	·	10µM*	-24%
CCOc1cc2c(cc1OCC)C(c1ccccc1)N(c1ccccc1)C(=O)C2 (stereo not given)	11%[10 µM]	-10%	3%	-93*	-10%	-2%
COc1ccc(CCNc2nc3ccccc3n3nnnc23)cc1OC	14%	10%	23%	2	8%	-14%
Clc1ccc(Cn2c(/C=C/c3ccco3)nc3ccccc32)cc1	2%[10 µM]	?	61%	-84*	?	?
COC(=O)[C@@]1(Cc2ccc(F)cc2)[C@H]2c3cc(C(=O)N(C)C)n(CCN4CCOCC4)c3C[C@H]2CN1C(=O)c1ccccc1	15%	·	10%	·	2%	-9%
O=C(NCc1ccccn1)c1cccc(NS(=O)(=O)c2ccccc2F)c1	-2%[10 µM]	-5%	5%	25	1.3µM*	-4%
c1ccc2c(c1)nnn2CN1CCOCC1	14%[10 µM]	·	-8%[14.2 µM]	·	7%[13.5 µM]	1%
CCNc1ncc2nc(C)c(=O)n(Cc3cccs3)c2n1	-52%	·	16%	·	?	·
O=C(CN1CCN(c2ccc(F)cc2)CC1)c1cccs1	-13%[10 µM]	-14%[9.22 µM]	-9%	·	7.1µM*	·
C[C@]12CC[C@H](O)CC1=CC[C@H]1[C@@H]2CC[C@@]2(C)C(N(CCO)CCO)CC[C@@H]12 (stereo not given in full)	·	·	2%[14.2 µM]	·	2%[13.5 µM]	-1%
O=c1c(Cl)c(Cl)cnn1Cc1nnc(-c2ccccc2Br)o1	-199%	?	3%	·	3.5µM*	·
Cc1ccc(OCC(=O)Nc2ccc(F)cc2)cc1C	20%[10 µM]	-6%	3%	-100*	10%	?
COc1ccc(S(=O)(=O)N=Nc2c(O)[nH]c3ccccc23)cc1	-35%	-11%	4%	·	25µM*	·
C[C@H]1[C@H](C)CC[C@@]2(C(=O)O)CC[C@]3(C)C(=CC[C@@H]4[C@@]5(C)CC[C@H](O)C(C)(C)[C@@H]5CC[C@@]43C)[C@@H]12	6%	·	·	·	·	·
Cc1c(C(=O)N2CCOCC2)cc(C(C)(C)C)n1-c1ccccc1	7%[10 µM]	-6%[9.22 µM]	0%	·	4%	·
COc1cc(NC(=O)c2c(F)c(F)c(F)c(F)c2F)c(OC)cc1Cl	7%[0.074 µM]	20%	-6%	?	6%	-12%
O=C(NCCO)c1ccccc1O	7%	10%	-10%	-10	?	?
N#CC1=C(N)NC(SCC(=O)Nc2ccccc2)=C(C#N)C12CCCCC2	-5%[10 µM]	-9%	8%	-1	25µM*	-26%
CSc1nc(NC2CCCC2)c([N+](=O)[O-])c(NC2CCCC2)n1	12%	·	-1%	·	-9%	-1%
CC(C)(C)NC(=O)CSc1nncn1NCc1c(Cl)cccc1Cl	4%[10 µM]	-1%	5%	-100*	-3%	-9%
O=C(CSc1nc2ccccc2c(=O)n1-c1ccccc1)NCc1ccco1	-3%[10 µM]	-10%	-3%	-1	4.5µM*	-25%
CC(=O)c1ccc(Nc2c3c(c(C#N)c4nc5ccccc5n24)CCC3)cc1	29%[10 µM]	-13%	17%	15	7%	-14%
O=C(CN(Cc1ccccc1)C(=O)CSc1nnc(COc2ccccc2)o1)NC1CCCC1	7%[1.9 µM]	-17%	-7%	-11	?	?
CNC(=O)[C@@H]1O[C@@H](n2cnc3c(N)ncnc32)[C@@H](O)[C@H]1O	-12%[1.9 µM]	·	·	·	·	·
O=C(CSc1c2c(nc3ccccc13)CCCC2)NCc1ccco1	?	13µM*	-10%	·	?	·
SMILES	HTT ATP protect	HTT aggregate	GoLoco inh red	PNC assembly inh	ALDH1A1 inh	HPGD inh
COc1ccc(CCNC(=O)CSc2ccc(Br)cc2)cc1OC	-44%	-29%	-3%	·	3%	·
O=C(N/N=C/c1cc(Cl)cc([N+](=O)[O-])c1O)c1cc(-c2ccccn2)nc2ccccc12	5%[10 µM]	-10%[9.22 µM]	24%	·	·	·
Cc1cccc(N=N/C(=C\O)C(=O)c2cccs2)c1	-12%[10 µM]	-30%	9%	·	8.9µM*	·
Nc1nc2ccccc2n1C(=O)CCc1ccccc1	-34%	-9%	3%	-87*	7%	4%
Cc1nn(-c2ccccc2)c(N)c1N=Nc1ccccc1	·	-5%	4%	2	?	20µM*
O=C(O)C1C2CCCCC2=C2CCCCC2C1C(=O)c1ccccc1 (stereo not given)	-4%[10 µM]	-2%[9.22 µM]	-5%	·	-14%	·
CCCCCCCCCCCCOCC1CO1 (stereo not given)	11%	·	7%	·	?	-4%
c1cn(-c2ccnc(-c3ccc4c(c3)OCO4)n2)cn1	-41%	·	6%	·	?	·
Cc1cccc(NC(=O)c2ccc(S(=O)(=O)N3CCOCC3)cc2)n1	-17%	-16%	-6%	·	5%	·
Cc1ccn2cc(CSc3ccccc3)nc2c1	-57%	5%	4%	-112*	5%	-12%
COc1ccc(C(=O)NC(=S)N2CCCCC2)cc1	5%	1%	-30%	-7	16µM*	18µM*
CCCN1Cc2cccc(C(=O)Nc3ccc4c(c3)OCO4)c2C1=O	-14%	1%	6%	11	-13%	-11%
CCN(C(=S)NCc1ccccc1)c1cccc2ccccc12	10%	-8%	-1%	·	-3%	·
COc1cccc(C2C3=C(N=c4s/c(=C\c5ccccc5O)c(=O)n42)c2ccccc2CC3)c1OC (stereo not given)	-10%	-1%	6%	·	?	·
CC(=O)c1c(C)[nH]c(C(=O)OCC(=O)N2c3ccccc3NC(=O)C2(C)C)c1C	-12%[10 µM]	6%	-9%	13	-13%	1%
Cc1ccsc1C1Nc2ccccc2C(=O)N1O (stereo not given)	·	?	3%	32	-9%	18µM*
CC(C)(C)CC(C)(C)NCC(=O)Nc1c2c(nc3ccccc13)CCC2	10%[10 µM]	4%[9.22 µM]	18%	·	9.5µM*	·
O=C(Nc1cccc(O)c1)c1cccc(S(=O)(=O)N2CCCC2)c1	2.8µM*	-17%	-20%	?	-11%	-7%
CCOC(=O)CNC(=O)c1ccc(C#CC2(O)CCCCC2)cc1	·	-14%	-7%	-13	3%	-1%
COC(=O)C(C)Sc1nc2c(c(=O)n1-c1ccccc1)SCC2 (stereo not given)	-2%	14%	-5%	?	3.2µM*	-8%
c1cncc(CNc2nc(-c3ccoc3)nc3ccccc23)c1	-8%	·	1%	·	-2%	-6%
COc1cc(OC)cc(C(=O)/C=C2\Sc3ccccc3N2C)c1	-5%[10 µM]	-18%[9.22 µM]	0%	·	?	·

Bioassay records as filed in PubChem.
